Measured values taken from PubChem BioAssay.
Active and inactive are the calls of the source.

What was measured:
[1] = tested on: Plasmodium falciparum Sir2 (PF13_0152, Sir2A); experiment: pfSir2 binders on small-molecule microarrays, primary screen, biochemical, small-molecule microarray, 635 nm fluorescence (AID 1098); conditions: small-molecule microarray binding, fluorescence 635 nm; higher = more signal;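 further: score merges spot fluorescence intensity with its signal-to-noise ratio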
[2] = small-molecule microarray binders of probe aDKK1, primary screen, biochemical, biotinylated probe, 635/667 nm fluorescence (AID 1099); conditions: higher = more signal;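 further: score merges 667nm spot fluorescence with signal to noise across triplicate slides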
[3] = small-molecule microarray binders of probe aCHRDL2, primary screen, biochemical, biotinylated probe, 635/667 nm fluorescence (AID 1100); conditions: higher = more signal
[4] = splicing luciferase reporter signal modulators, primary screen, spliceosome inhibition project, cell-based, HEK293, splice +/- reporter (AID 1101); conditions: luminescence, 24 h, higher = more signal, called active from +8 up or from −8 down;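 further: HEK293 cells carrying a splicing-competent luciferase reporter gene; test concentration not given here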
[5] = target: Fibroblast growth factor 10 (Homo sapiens) (UniProt O15520); experiment: FGF10 binders on small-molecule microarrays, primary screen, biochemical, small-molecule microarray, 635 nm fluorescence (AID 1102); conditions: FGF10 binding, fluorescence 635 nm, higher = more signal
Sequence of Fibroblast growth factor 10 (Homo sapiens) (O15520 whole entry, looked up): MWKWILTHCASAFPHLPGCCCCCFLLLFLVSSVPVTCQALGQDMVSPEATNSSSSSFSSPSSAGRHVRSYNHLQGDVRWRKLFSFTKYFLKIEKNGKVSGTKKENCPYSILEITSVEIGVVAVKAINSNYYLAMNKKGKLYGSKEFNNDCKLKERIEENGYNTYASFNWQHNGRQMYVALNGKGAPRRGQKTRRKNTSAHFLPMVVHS

[6] = tested on: glycogen synthase kinase-3 (GSK3A per assay name; protocol says GSK3B); experiment: GSK3 binders on small-molecule microarrays, primary screen, biochemical, small-molecule microarray, 635 nm fluorescence, GSK3A (AID 1103); conditions: small-molecule microarray binding, fluorescence 635 nm; higher = more signal; further: the record names both GSK3A and GSK3B
[7] = target: Epidermal growth factor receptor (Homo sapiens) (UniProt P00533); experiment: EGFR binders on small-molecule microarrays, primary screen, biochemical, small-molecule microarray, 635 nm fluorescence (AID 1104); conditions: EGFR binding, higher = more signal;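 further: score merges 667 nm emission intensity with spot signal to noise over triplicate slides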
Sequence of Epidermal growth factor receptor (Homo sapiens) (P00533 whole entry, looked up): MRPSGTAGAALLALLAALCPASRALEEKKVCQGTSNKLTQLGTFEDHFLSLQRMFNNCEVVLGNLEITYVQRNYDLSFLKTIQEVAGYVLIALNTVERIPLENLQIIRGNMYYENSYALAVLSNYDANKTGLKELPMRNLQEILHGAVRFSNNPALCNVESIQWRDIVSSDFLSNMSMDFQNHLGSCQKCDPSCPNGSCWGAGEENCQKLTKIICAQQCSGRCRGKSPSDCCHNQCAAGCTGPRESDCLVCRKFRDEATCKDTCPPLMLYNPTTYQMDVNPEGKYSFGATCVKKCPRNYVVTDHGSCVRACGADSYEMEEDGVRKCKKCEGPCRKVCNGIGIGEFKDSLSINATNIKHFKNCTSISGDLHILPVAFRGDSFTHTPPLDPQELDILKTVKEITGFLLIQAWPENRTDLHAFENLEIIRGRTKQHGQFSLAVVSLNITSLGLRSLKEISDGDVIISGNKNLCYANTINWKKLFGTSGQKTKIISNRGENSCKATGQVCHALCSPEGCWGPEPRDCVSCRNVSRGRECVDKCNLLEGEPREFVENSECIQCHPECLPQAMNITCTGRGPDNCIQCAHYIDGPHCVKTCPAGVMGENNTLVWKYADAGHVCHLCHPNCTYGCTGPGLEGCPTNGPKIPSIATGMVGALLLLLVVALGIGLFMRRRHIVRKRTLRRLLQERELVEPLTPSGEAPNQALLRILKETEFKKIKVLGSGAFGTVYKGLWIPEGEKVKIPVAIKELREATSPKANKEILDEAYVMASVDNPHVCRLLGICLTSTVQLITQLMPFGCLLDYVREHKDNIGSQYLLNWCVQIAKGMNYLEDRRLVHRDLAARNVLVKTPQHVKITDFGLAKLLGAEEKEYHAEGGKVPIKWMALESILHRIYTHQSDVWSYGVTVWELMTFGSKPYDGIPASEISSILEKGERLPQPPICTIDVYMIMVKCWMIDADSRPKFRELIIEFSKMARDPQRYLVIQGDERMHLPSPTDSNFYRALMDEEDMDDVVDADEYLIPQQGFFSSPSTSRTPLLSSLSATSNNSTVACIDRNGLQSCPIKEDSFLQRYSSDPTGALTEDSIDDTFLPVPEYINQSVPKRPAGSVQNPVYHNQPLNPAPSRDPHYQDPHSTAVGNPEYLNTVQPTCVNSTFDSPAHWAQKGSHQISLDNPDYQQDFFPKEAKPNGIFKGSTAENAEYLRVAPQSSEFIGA

[8] = target: Follistatin-related protein 3 (Homo sapiens) (UniProt O95633); experiment: FSTL3 binders on small-molecule microarrays, primary screen, biochemical, small-molecule microarray, 635 nm fluorescence (AID 1105); conditions: FSTL3 binding, higher = more signal;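 further: score merges emission near 667 nm and signal to noise per printed spot across three slides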
Sequence of Follistatin-related protein 3 (Homo sapiens) (O95633 whole entry, looked up): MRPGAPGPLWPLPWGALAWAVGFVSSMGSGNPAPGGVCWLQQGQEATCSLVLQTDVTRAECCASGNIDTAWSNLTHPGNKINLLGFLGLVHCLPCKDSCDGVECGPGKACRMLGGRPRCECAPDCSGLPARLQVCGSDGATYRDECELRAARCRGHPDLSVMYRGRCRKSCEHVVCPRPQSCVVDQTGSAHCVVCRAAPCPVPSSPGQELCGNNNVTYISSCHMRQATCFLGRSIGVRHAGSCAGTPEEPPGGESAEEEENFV

[9] = target: Dickkopf-related protein 1 (Homo sapiens) (UniProt O94907); experiment: DKK1 binders on small-molecule microarrays, primary screen, biochemical, small-molecule microarray, 635 nm fluorescence scan (AID 1106); conditions: DKK1 binding, higher = more signal;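 further: score merges emission near 667 nm with signal to noise over three replicate slides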
Sequence of Dickkopf-related protein 1 (Homo sapiens) (O94907 whole entry, looked up): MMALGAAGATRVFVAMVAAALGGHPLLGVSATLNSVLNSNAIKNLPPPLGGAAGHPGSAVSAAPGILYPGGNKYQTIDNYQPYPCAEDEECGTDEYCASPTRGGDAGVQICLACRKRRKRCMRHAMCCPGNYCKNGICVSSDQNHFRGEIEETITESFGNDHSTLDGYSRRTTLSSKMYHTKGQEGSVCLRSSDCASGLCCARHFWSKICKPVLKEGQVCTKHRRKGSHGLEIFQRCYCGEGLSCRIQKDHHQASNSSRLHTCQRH

[10] = tested on: Inhibin beta A chain (activin A); experiment: INHBA (activin A) binders on microarrays, primary screen, biochemical, small-molecule microarray, 635 nm fluorescence scan (AID 1107); conditions: small-molecule microarray binding, higher = more signal;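 further: mouse activin A protein probed at 4.33 µg/mL on printed slides; score merges bound-protein fluorescence near 667 nm with spot signal-to-noise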
[11] = tested on: Human papillomavirus type 1a protein E7 (residues 44-93); experiment: HPV1a E7 fragment binders on microarrays, primary screen, biochemical, small-molecule microarray, residues 44-93, 635 nm fluorescence (AID 1108); conditions: small-molecule microarray binding, fluorescence 635 nm; higher = more signal;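 further: E7 fragment applied at 1 µg/mL in TBST for 1 h at 4 C; score combines spot fluorescence with its signal to noise ratio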
[12] = modulators of HCV replicon luciferase signal, primary screen, HCV replication inhibitor project, Huh7 cells, luciferase reporter (AID 1109); conditions: 48 h, higher = more signal;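 further: huh7 hepatoma cells harbouring a luciferase neomycin HCV replicon reporter; luciferase luminescence as measure of HCV replicon replication; test concentration not given here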
[13] = target: Left-right determination factor 2 (Homo sapiens) (UniProt O00292); experiment: LEFTY2 binders on small-molecule microarrays, primary screen, biochemical, small-molecule microarray, 635 nm fluorescence scan (AID 1110); conditions: LEFTY2 binding, higher = more signal
Sequence of Left-right determination factor 2 (Homo sapiens) (O00292 whole entry, looked up): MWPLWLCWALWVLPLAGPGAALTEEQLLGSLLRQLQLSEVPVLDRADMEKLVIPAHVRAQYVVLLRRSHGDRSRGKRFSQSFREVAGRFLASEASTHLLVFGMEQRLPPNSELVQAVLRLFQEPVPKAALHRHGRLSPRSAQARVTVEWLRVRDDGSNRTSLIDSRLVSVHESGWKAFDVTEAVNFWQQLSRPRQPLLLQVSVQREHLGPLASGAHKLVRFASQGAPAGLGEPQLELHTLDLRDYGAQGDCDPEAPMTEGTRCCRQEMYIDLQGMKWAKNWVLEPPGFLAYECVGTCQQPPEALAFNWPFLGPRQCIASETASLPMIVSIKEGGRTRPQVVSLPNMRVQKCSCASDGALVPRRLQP

[14] = target: Calmodulin-1 (Homo sapiens) (UniProt P0DP23); experiment: CALM1 binders on microarrays, EGTA buffer, profiling panel, biochemical, small-molecule microarray, Cy5-labelled CALM1 (AID 1111); conditions: Cy5-CALM1 binding fluorescence, higher = more signal;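 further: labelled calmodulin applied in Tris saline Tween buffer holding calcium plus EGTA and DTT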
[15] = target: Calmodulin-1 (Homo sapiens) (UniProt P0DP23); experiment: calcium-bound CALM1 binders on microarrays, profiling panel, artefact control for SMM control-protein annotation, biochemical, small-molecule microarray, Cy5-labelled CALM1, plus calcium (AID 1112); conditions: Cy5-CALM1 binding fluorescence, higher = more signal;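 further: score merges spot fluorescence with signal to noise from triplicate slides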
[16] = small-molecule microarray binders of probe aWnt5a, primary screen, biochemical, biotinylated probe, 635/667 nm fluorescence (AID 1113); conditions: higher = more signal;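 further: score merges 667 nm fluorescence intensity with signal-to-noise per printed feature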
[17] = small-molecule microarray binders of probe aShh, primary screen, biochemical, biotinylated probe, 635/667 nm fluorescence (AID 1114); conditions: higher = more signal;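 further: probe is biotin-labelled aShh protein from a stem cell growth factor screen; measures binding of labelled protein to compounds printed on the slide; score merges feature fluorescence at 667 nm with signal-to-noise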
[18] = small-molecule microarray binders of probe aNog, primary screen, biochemical, biotinylated probe, 635/667 nm fluorescence (AID 1115); conditions: higher = more signal;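 further: probe is biotinylated aNog protein used at 0.15 µg/mL for 1 h at 4 C; z-score combines 667 nm fluorescence of each spot with its signal to noise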
[19] = target: Torsin-1A-interacting protein 1 (Homo sapiens) (UniProt Q5JTV8); experiment: LAP1 binders from COS7 cell lysate, primary screen, small-molecule microarray, 635/667 nm fluorescence (AID 1116); conditions: COS7-hLAP1 lysate binding, 635 nm fluorescence, higher = more signal
Sequence of Torsin-1A-interacting protein 1 (Homo sapiens) (Q5JTV8 whole entry, looked up): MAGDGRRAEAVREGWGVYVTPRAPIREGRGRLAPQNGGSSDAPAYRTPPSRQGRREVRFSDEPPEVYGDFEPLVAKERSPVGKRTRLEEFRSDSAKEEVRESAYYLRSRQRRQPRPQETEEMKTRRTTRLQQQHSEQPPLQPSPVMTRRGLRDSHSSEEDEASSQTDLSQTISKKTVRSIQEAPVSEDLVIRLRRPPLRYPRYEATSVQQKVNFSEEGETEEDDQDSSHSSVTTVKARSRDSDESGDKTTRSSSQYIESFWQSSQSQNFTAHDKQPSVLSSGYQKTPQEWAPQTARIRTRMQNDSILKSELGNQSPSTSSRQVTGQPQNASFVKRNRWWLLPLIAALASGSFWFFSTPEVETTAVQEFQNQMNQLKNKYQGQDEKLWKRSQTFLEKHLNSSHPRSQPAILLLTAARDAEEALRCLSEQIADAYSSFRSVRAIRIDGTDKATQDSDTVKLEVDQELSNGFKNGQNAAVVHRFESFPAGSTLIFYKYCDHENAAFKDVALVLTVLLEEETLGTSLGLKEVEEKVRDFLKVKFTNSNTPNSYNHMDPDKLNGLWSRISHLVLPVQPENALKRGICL

[20] = target: Alpha-bungarotoxin (Bungarus multicinctus) (UniProt P60615); experiment: alpha-bungarotoxin binders on microarray, profiling panel, artefact control for SMM control protein annotation, biochemical, small-molecule microarray, Alexa647 label, 635/667 nm fluorescence (AID 1117); conditions: alpha-BTX-A647 binding fluorescence, higher = more signal
Sequence of Alpha-bungarotoxin (Bungarus multicinctus) (P60615 whole entry, looked up): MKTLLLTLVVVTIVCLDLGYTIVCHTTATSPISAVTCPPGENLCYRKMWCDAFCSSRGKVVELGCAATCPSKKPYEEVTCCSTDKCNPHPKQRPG

SMILES	composite z-score [1]	composite z-score [2]	composite z-score [3]	z-score [4]	composite z-score [5]	composite z-score [6]	composite z-score [7]	composite z-score [8]	composite z-score [9]	composite z-score [10]	composite z-score [11]	z-score [12]	composite z-score [13]	composite z-score [14]	composite z-score [15]	composite z-score [16]	composite z-score [17]	composite z-score [18]	composite z-score [19]	composite z-score [20]
COC(=O)C(CC#Cc1ccc2c(c1)[C@]1(C(=O)N2)[C@H](C(=O)NC[C@H](O)c2ccccc2)[C@H]2C(=O)O[C@H](c3ccccc3)[C@H](c3ccccc3)N2[C@@H]1c1ccc(O)cc1)C(=O)OC	0.535	-0.107	0.369	0.266 (inactive)	0.243	-0.857	0.221	-0.0104	-0.293	-0.137	-0.603	-1.7	-0.357	-0.113	-0.327	-0.217	-0.138	-0.121	-0.223	-0.111
CO[C@H]1O[C@H](CO)[C@@H](OC(=O)Nc2cccc(F)c2)[C@H](OC(=O)Nc2ccc3c(c2)OCO3)[C@@H]1OC(=O)Nc1ccc2c(c1)OCO2	1.13	0.359	0.558	-1.13 (inactive)	1	1.2	0.0595	1.37	0.229	0.663	1.5	-1.14	-0.0699	0.911	-1.04	0.0186	0.214	0.724	1.46	1.02
COC(=O)c1c2oc(c1C(=O)OC)C(=O)N[C@H](Cc1ccccc1)Cn1cc(nn1)C1(CCCCC1)NC(=O)N[C@H](CO)CC2	0.569	-0.177	-0.279	-0.168 (inactive)	0.495	-0.528	-0.857	-0.409	-0.2	0.116	-1.21	0.0733	-0.161	-0.311	-0.0933	-0.105	0.0639	0.0119	0.459	2.39
O=C1O[C@H](c2ccccc2)[C@H](c2ccccc2)N2[C@H]1[C@@H](C(=O)N1CCN(c3ncccn3)CC1)[C@]1(C(=O)Nc3ccc(C#CC4(O)CCCCCC4)cc31)[C@H]2c1ccc(O)cc1	1.54	0.111	-0.156	-0.262 (inactive)	0.989	1	0.241	0.764	0.185	0.0022	1.07	-0.317	0.15	1.14	0.792	-0.0037	0.106	-0.0496	0.679	2.18
COc1ccc(NN2C(C(O)c3ccc(F)cc3)C=CC3C(=O)N(C4CCCCC4)C(=O)C32)cc1 (stereo not given)	0.565	0.959	0.763	-0.794 (inactive)	0.995	0.928	0.801	1.01	0.129	1.24	1.44	-0.502	0.14	1.08	0.722	0.0919	0.108	1.03	0.297	1.37
CC1(C)OB(/C=C\CC(OC(=O)c2ccncc2)c2ccccc2)OC1(C)C (stereo not given)	0.398	1.17	1.47	0.639 (inactive)	-0.951	-0.131	-1.31	-0.0031	-1.26	1.75	0.0565	-0.382	-1.46	-2.58	-2.34	-0.124	0.0469	-0.76	0.161	-0.778
CC[C@@H](O[Si](C#C[Si](C(C)C)(C(C)C)C(C)C)(C(C)C)C(C)C)c1cn(Cc2cccc(Cl)c2)nn1	0.433	-0.0597	-0.3	0.453 (inactive)	0.418	0.791	0.293	0.775	0.388	0.232	0.906	-0.959	0.374	0.0371	-0.461	-0.0194	-0.154	-0.124	0.403	0.485
C=CCOC(=O)[C@H]1[C@@H]2C(=O)O[C@@H](c3ccccc3)[C@@H](c3ccccc3)N2[C@@H](c2ccc(OCCOC(=O)[C@H]3C[C@H]4C(=O)NCC(=O)N4[C@H]3c3cccc(OCCO)c3)cc2)[C@]12C(=O)Nc1ccc(I)cc12	1.1	-0.109	0.0341	0.341 (inactive)	1.37	1.3	0.504	1.37	0.614	0.622	1.23	-0.903	0.541	1.05	0.0934	0.0629	0.131	0.131	1.44	1.08
COc1ccc([Si](C)(C)[C@@H]2[C@@H](CC(=O)N3Cc4ccccc4C[C@H]3CO)O[C@]3(C(=O)N(Cc4ccc(I)cc4)c4ccccc43)[C@H]2C)cc1	0.458	-0.128	-0.357	-1.36 (inactive)	1.12	0.66	1.22	1.36	1.45	1.52	1.3	-3.76	0.878	0.186	0.426	-0.0472	-0.304	-0.503	0.224	0.308
COc1ccc(C(=O)Nc2cccc(CN3C(=O)[C@]4(O[C@H](CC(=O)N(CCO)Cc5ccccc5)[C@@H]([Si](C)(C)c5ccc(OC)cc5)[C@@H]4C)c4ccccc43)c2)cc1	1.12	-0.275	0.123	0.288 (inactive)	1.11	-0.117	0.666	0.702	0.649	0.794	0.753	-3.73	0.546	-0.0878	-0.342	0.093	-0.0192	-0.0315	0.566	0.696
COc1ccc(C#Cc2ccc3c(c2)[C@]2(C(=O)N3)[C@H](c3ccccc3OCCO)N3[C@H](c4ccccc4)[C@H](c4ccccc4)OC(=O)[C@H]3[C@@H]2C(=O)NC[C@H](O)c2ccccc2)cc1	1.3	0.183	-0.0392	-2.01 (inactive)	1.33	1.31	0.573	1.34	1.2	-0.0784	1.32	-2.93	1.02	1.11	-0.127	-0.0846	-0.16	-0.479	1.01	1.26
